Activity calls are given as the source filed them.

Assay [1] concerns PRMT1 (protein arginine N-methyltransferase 1). Description: small molecules binding arginine methyltransferase PRMT1 – biochemical, small-molecule microarray, 635 nm fluorescence, primary screen (AID 1088).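 Also: binding of Prmt1 protein to compounds spotted on small-molecule microarray slides.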 Particulars: higher = more signal.
Assay [2] in a line: growth effects on S. cerevisiae YJM789 – YJM789 clinical isolate, OD600, 24 h, basal, primary screen (AID 1089).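 Also: growth of clinical yeast isolate S. cerevisiae YJM 789 seeded 1000 cells per well; test concentration not given here.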 Particulars: higher = more signal, called active from +8 up or from −8 down.
A short description of assay [3]: S. pombe growth modifiers, basal conditions – strain 972, OD600, 24 h, no modulator, primary screen (AID 1090).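 Also: basal condition with compound alone and no growth modifier present; test concentration not given here.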 Particulars: S. pombe 972 growth, higher = more signal, called active from +8 up or from −8 down.
Assay [4] is described as follows: budding yeast growth modifiers under rapamycin – strain BY4716, OD600, 96 h, primary screen (AID 1091). Also: test concentration not given here. Particulars: S. cerevisiae BY4716 + rapamycin, higher = more signal, called active from +8 up or from −8 down.
Assay [5] deals with Torsin-1A-interacting protein 2 (Homo sapiens) (UniProt Q8NFQ8). Description: small molecules binding lysate-expressed LULL1 – cell lysate, human LULL1 lysate, 635/667 nm fluorescence, primary screen (AID 1092).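 Also: probe is lysate of COS7 cells overexpressing human LULL1; score merges per-feature 667 nm fluorescence with signal-to-noise.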 Particulars: small-molecule microarray, hLULL1 lysate binding, 635 nm fluorescence; higher = more signal.
Sequence of Torsin-1A-interacting protein 2 (Homo sapiens) (Q8NFQ8 whole entry, looked up): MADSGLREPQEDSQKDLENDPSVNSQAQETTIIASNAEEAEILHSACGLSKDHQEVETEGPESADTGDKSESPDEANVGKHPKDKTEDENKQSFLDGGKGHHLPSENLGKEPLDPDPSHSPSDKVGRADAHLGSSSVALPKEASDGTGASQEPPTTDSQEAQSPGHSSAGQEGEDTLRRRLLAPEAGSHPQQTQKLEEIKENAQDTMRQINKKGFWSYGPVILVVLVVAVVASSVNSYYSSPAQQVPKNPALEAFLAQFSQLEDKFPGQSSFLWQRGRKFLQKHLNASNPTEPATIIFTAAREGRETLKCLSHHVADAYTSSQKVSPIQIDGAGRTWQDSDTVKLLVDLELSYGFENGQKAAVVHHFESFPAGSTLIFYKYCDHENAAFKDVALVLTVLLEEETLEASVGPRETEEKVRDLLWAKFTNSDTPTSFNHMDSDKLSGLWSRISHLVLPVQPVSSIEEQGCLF
The nature of assay [6]: optical density change of DRC41 E. coli – strain DRC41, OD650, 24 h, E. coli filamentation project, primary screen (AID 1093).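 Also: MC1000 strain lacking acrAB efflux and sulA so SOS filamentation is blocked; test concentration not given here.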 Particulars: E. coli DRC41 growth, higher = more signal, called active from +8 up or from −8 down.
The nature of assay [7]: probe aLefty2 binding to arrayed compounds – biochemical, biotinylated probe, 635/667 nm fluorescence, primary screen (AID 1094).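 Also: score merges spot fluorescence near 667 nm with spot signal-to-noise ratio.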 Particulars: small-molecule microarray, higher = more signal.
Assay [8] relates to Noggin (protein binding on small-molecule microarray). In words: small molecules binding Noggin protein – biochemical, 635/667 nm fluorescence, primary screen (AID 1095).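 Also: score merges 667 nm feature fluorescence with signal to noise over triplicate slides.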 Particulars: 635 nm fluorescence, higher = more signal.
For assay [9], the target named is Neurogenic locus notch homolog protein 3 (Homo sapiens) (UniProt Q9UM47). In words: small molecules binding NOTCH3 protein – biochemical, 635/667 nm fluorescence, primary screen (AID 1096). Particulars: small-molecule microarray, 635 nm fluorescence, higher = more signal.
Sequence of Neurogenic locus notch homolog protein 3 (Homo sapiens) (Q9UM47 whole entry, looked up): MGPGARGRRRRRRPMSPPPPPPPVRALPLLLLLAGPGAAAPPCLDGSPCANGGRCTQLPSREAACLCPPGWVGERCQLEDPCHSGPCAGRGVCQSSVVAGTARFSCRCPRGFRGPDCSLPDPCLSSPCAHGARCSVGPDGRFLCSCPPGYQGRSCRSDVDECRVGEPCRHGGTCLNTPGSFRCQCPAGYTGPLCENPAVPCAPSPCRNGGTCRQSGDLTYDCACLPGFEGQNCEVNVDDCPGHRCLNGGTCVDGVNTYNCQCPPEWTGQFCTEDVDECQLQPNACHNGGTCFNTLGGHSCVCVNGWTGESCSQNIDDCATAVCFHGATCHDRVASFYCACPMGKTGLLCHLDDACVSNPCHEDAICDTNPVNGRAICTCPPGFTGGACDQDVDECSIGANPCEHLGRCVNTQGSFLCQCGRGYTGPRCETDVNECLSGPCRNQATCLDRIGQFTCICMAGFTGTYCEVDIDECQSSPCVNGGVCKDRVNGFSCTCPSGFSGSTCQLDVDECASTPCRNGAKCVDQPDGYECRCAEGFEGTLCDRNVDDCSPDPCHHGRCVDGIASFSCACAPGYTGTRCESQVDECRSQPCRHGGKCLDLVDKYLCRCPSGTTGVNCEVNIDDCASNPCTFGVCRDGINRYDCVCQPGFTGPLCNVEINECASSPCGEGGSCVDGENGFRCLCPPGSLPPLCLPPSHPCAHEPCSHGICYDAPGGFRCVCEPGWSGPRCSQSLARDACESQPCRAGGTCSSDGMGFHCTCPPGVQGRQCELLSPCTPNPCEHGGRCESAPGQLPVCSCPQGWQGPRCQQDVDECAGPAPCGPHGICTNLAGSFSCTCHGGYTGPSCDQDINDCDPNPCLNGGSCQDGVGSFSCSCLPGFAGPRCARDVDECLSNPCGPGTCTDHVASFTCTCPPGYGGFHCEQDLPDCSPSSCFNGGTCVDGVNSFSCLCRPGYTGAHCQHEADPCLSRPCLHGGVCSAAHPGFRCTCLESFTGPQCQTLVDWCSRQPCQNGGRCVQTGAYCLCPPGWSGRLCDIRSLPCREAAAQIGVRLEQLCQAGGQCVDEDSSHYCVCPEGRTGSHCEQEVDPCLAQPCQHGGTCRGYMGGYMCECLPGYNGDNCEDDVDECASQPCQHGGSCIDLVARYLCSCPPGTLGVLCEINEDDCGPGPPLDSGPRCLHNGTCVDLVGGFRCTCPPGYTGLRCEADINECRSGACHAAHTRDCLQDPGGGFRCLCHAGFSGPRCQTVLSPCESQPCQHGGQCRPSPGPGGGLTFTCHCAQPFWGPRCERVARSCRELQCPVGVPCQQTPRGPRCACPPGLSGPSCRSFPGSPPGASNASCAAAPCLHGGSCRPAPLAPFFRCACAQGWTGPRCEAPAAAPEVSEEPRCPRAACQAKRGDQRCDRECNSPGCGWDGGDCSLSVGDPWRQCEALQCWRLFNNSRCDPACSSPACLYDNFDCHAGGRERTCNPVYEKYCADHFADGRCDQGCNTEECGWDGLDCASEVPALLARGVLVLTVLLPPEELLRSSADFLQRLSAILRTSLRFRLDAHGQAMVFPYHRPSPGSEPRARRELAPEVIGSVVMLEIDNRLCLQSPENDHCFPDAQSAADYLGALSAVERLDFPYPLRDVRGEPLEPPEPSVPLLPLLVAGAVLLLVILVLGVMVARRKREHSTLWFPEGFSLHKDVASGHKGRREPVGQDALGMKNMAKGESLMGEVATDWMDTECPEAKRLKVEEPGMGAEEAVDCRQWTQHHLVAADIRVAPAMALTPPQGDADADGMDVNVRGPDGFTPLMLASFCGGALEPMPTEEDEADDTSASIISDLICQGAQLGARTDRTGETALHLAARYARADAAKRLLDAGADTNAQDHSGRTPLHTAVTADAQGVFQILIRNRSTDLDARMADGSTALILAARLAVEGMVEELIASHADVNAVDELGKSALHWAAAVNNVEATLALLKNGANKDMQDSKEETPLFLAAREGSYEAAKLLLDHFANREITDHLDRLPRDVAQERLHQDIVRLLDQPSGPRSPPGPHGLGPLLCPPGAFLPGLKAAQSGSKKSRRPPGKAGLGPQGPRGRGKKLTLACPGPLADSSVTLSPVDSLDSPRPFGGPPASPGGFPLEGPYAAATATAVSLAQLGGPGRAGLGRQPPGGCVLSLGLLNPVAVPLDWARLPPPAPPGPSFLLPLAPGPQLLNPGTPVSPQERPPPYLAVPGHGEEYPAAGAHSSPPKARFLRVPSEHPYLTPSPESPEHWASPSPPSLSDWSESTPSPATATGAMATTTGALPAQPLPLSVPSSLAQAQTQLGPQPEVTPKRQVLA
The nature of assay [10]: probe aEGFR binding to arrayed compounds – biochemical, biotinylated probe, 635/667 nm fluorescence, primary screen (AID 1097).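 Also: probe is a biotinylated anti-EGFR antibody binding compounds printed on slides; score combines fluorescence near 667 nm and signal to noise of each spot.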 Particulars: small-molecule microarray, higher = more signal.
Assay [11] concerns Plasmodium falciparum Sir2 (PF13_0152, Sir2A). In words: Plasmodium falciparum Sir2A binding compounds – biochemical, small-molecule microarray, 635 nm fluorescence, primary screen (AID 1098).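 Also: score merges spot fluorescence intensity with its signal-to-noise ratio.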 Particulars: fluorescence 635 nm, higher = more signal.
Assay [12] is described as follows: probe aDKK1 binding to arrayed compounds – biochemical, biotinylated probe, 635/667 nm fluorescence, primary screen (AID 1099).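 Also: score merges 667nm spot fluorescence with signal to noise across triplicate slides; reference of the scale not given here.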 Particulars: small-molecule microarray, higher = more signal.
The nature of assay [13]: probe aCHRDL2 binding to arrayed compounds – biochemical, biotinylated probe, 635/667 nm fluorescence, primary screen (AID 1100). Particulars: small-molecule microarray, higher = more signal.
A short description of assay [14]: change in splice reporter luminescence, either direction, cell-based, HEK293, spliceosome inhibition project, primary screen (AID 1101).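 Also: HEK293 cells carrying a splicing-competent luciferase reporter gene; test concentration not given here.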 Particulars: HEK293 splicing luciferase reporter, 24 h, higher = more signal, called active from +8 up or from −8 down. In general terms: Reporter assays use an easily measured gene product as a stand-in for the process of interest.

Assay [15] addresses Fibroblast growth factor 10 (Homo sapiens) (UniProt O15520). In words: compounds binding fibroblast growth factor 10 – biochemical, small-molecule microarray, 635 nm fluorescence, primary screen (AID 1102). Particulars: FGF10 binding, fluorescence 635 nm, higher = more signal.
The subject of assay [16] is glycogen synthase kinase-3 (GSK3A per assay name; protocol says GSK3B). In words: compounds binding glycogen synthase kinase-3 – biochemical, small-molecule microarray, 635 nm fluorescence, GSK3A, primary screen (AID 1103). Also: the record names both GSK3A and GSK3B. Particulars: fluorescence 635 nm, higher = more signal.
In assay [17] the target is Epidermal growth factor receptor (Homo sapiens) (UniProt P00533). Description: compounds binding epidermal growth factor receptor – biochemical, small-molecule microarray, 635 nm fluorescence, primary screen (AID 1104).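 Also: score merges 667 nm emission intensity with spot signal to noise over triplicate slides.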 Particulars: EGFR binding, higher = more signal.
Sequence of Epidermal growth factor receptor (Homo sapiens) (P00533 whole entry, looked up): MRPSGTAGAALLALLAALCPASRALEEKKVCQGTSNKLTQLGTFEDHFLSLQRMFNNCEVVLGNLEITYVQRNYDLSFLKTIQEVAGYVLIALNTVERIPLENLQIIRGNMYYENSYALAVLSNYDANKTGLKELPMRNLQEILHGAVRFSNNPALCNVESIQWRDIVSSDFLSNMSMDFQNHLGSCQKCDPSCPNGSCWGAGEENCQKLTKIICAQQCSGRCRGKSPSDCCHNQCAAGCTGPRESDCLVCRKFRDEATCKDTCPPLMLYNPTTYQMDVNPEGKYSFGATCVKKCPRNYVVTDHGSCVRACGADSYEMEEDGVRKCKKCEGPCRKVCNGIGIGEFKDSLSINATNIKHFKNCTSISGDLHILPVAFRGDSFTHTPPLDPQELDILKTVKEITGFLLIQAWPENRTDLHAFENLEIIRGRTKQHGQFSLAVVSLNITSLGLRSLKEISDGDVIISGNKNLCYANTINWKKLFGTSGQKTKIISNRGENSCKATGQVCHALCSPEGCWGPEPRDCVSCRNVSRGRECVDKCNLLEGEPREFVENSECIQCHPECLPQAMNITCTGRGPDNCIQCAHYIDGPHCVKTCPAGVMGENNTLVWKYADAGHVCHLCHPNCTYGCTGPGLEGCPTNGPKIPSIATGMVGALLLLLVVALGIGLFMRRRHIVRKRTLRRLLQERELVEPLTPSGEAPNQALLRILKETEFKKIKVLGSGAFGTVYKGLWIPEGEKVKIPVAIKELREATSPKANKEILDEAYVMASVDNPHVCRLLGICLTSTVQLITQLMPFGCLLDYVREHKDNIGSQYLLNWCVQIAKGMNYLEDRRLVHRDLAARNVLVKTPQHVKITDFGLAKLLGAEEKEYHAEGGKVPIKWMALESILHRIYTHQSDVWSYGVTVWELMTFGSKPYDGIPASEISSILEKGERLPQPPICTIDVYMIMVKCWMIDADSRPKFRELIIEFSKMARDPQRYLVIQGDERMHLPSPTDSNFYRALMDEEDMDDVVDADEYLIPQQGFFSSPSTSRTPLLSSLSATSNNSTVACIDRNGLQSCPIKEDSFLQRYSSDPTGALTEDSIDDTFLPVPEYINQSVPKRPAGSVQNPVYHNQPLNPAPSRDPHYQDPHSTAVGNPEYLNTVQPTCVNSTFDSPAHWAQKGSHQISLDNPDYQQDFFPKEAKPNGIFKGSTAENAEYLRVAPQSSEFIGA
For assay [18], the target named is Follistatin-related protein 3 (Homo sapiens) (UniProt O95633). In words: compounds binding follistatin-related protein 3 – biochemical, small-molecule microarray, 635 nm fluorescence, primary screen (AID 1105).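 Also: score merges emission near 667 nm and signal to noise per printed spot across three slides.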 Particulars: FSTL3 binding, higher = more signal.
Sequence of Follistatin-related protein 3 (Homo sapiens) (O95633 whole entry, looked up): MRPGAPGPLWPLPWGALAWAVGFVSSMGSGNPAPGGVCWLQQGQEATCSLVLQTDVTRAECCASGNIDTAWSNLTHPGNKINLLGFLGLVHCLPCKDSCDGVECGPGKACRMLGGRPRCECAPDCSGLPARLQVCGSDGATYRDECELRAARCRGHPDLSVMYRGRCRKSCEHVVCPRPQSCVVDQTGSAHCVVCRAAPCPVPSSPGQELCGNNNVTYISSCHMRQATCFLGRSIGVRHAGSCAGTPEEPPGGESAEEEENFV
For assay [19], the target named is Dickkopf-related protein 1 (Homo sapiens) (UniProt O94907). In words: small molecules binding DKK1 protein – biochemical, small-molecule microarray, 635 nm fluorescence scan, primary screen (AID 1106).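 Also: score merges emission near 667 nm with signal to noise over three replicate slides.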 Particulars: higher = more signal.
Sequence of Dickkopf-related protein 1 (Homo sapiens) (O94907 whole entry, looked up): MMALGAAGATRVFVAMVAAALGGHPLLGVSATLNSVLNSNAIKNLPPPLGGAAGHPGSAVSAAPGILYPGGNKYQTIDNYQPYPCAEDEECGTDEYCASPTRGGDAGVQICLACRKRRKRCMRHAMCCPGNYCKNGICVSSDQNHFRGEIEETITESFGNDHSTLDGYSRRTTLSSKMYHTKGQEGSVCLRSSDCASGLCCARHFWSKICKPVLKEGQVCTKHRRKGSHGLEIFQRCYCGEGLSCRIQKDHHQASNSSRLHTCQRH
Assay [20] relates to Inhibin beta A chain (activin A). In words: small molecules binding activin A – biochemical, small-molecule microarray, 635 nm fluorescence scan, primary screen (AID 1107).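 Also: mouse activin A protein probed at 4.33 µg/mL on printed slides; score merges bound-protein fluorescence near 667 nm with spot signal-to-noise.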 Particulars: INHBA, higher = more signal.

Sequence of Fibroblast growth factor 10 (Homo sapiens) (O15520 whole entry, looked up): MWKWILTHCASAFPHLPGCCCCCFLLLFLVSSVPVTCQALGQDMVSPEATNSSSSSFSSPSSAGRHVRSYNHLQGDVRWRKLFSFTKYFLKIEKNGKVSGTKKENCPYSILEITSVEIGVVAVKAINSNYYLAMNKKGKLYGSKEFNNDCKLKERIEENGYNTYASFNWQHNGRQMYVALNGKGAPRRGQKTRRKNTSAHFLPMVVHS

As for `C=CC[C@]1(C(=O)N2CCCCC2)N=C(c2ccc(OCCCO)cc2)O[C@H]1c1ccccc1N=[N+]=[N-]`, the composite z-score is 1.58 in assay [1]; 3.44 in assay [5]; 0.619 in [7]; 1.17 in assay [8]; 1.08 in assay [9]; 0.561 in [10]. In addition, the composite z-score in assay [11] is 1.55; in [12], 1.26; in assay [13] it was 1.42; in [15], 0.975; in assay [16] it was 1.27; in [17] it was 0.292. Moreover, the composite z-score in assay [18] was 1.3; in [19], -0.0913; in [20] it was 1.06. Besides, the z-score in [2] is -0.534 (inactive); in assay [3], -1.18 (inactive); in [4] it was 0.946 (inactive); in [6] it was 0.208 (inactive); in [14], -0.461 (inactive).
On to `O=C(O)[C@@H]1Cc2c([nH]c3ccccc23)[C@@H](c2ccccc2)N1`, for which the composite z-score is -0.645 in assay [1]; 0.249 in [5]; -0.106 in assay [7]; 0.483 in assay [8]; 0.46 in assay [9]; -0.046 in assay [10]. The composite z-score in assay [11] is 0.0269; in assay [12] it was -0.317; in assay [13] it was -0.58; in [15] it was 0.315; in [16], 0.61; in [17], 0.373. In addition, the composite z-score was 0.518 in assay [18], 0.509 in assay [19] and -0.332 in [20]. Further, the z-score in [2] is -0.0524 (inactive); in assay [3], -0.474 (inactive); in [4], -0.731 (inactive); in assay [6] it was 0.294 (inactive); in assay [14] it was -0.333 (inactive).
For `NC(=O)NCC#Cc1ccc2c(c1)[C@]1(C(=O)N2)[C@H](C(N)=O)[C@H]2C(=O)O[C@H](c3ccccc3)[C@H](c3ccccc3)N2[C@@H]1c1ccccc1OCCO`, the composite z-score in assay [1] is 1.22; in assay [5], 1.04; in assay [7], 0.129; in [8], 0.546; in [9], 1.11; in assay [10], -0.151. Moreover, the composite z-score amounted to 0.628 in [11]; 0.371 in [12]; 0.482 in assay [13]; 1.06 in assay [15]; 0.343 in [16]; 0.269 in assay [17]. Also, the composite z-score in [18] worked out at 1.02; in [19], 0.576; in assay [20], 1.02. Also, the z-score in [2] was 0.592 (inactive); in [3], 0.742 (inactive); in [4] it was 0.804 (inactive); in [6] it was -0.829 (inactive); in [14] it was -0.328 (inactive).

Source of the values: PubChem BioAssay.
